The values below come from ChEMBL document CHEMBL4513141, “CO-ADD screening of NIH (USA) - Clinical Collection” (2021).

In one experiment the test system is Klebsiella pneumoniae. As to conditions: Concentration 20 uM; ASSAY_TEST Inhibition of Bacterial Growth; detection method Absorption (OD600); MEDIA CAMHB; plate type 384well; NBS; CORNING #3640; time 18 hr.
A further experiment concerns Candida albicans. As to conditions: 20 µM.
For the next experiment, the system named is Cryptococcus neoformans. As to conditions: Concentration 20 uM; ASSAY_TEST Inhibition of Fungal Growth; detection method Resazurin; Absorption (OD600-OD570); plate type 384well; NBS; CORNING #3640. (Resazurin is reduced to fluorescent resorufin, in cell work by metabolically active cells.)

Molecules are shown by their SMILES. Results with a measured potency or affinity are listed apart.

Turning to `CC(=O)O[C@H]1C[C@@H]2CC[C@@H]3[C@H](CC[C@@]4(C)[C@H]3C[C@H]([N+]3(C)CCCCC3)[C@@H]4OC(C)=O)[C@@]2(C)C[C@@H]1N1CCCCC1.[Br-]` [VECURONIUM BROMIDE], the Inhibition (usually the change of the read-out against control, counted positive when it falls) was -0.14% in the experiment on Klebsiella pneumoniae, 5.46% with Candida albicans and 2.54% in the experiment with Cryptococcus neoformans.

`CC#C[C@]1(O)CC[C@H]2[C@@H]3CCC4=CC(=O)CCC4=C3[C@@H](c3ccc(N(C)C)cc3)C[C@@]21C` [MIFEPRISTONE]: the values for the Inhibition with Klebsiella pneumoniae, in the experiment on Candida albicans and in the experiment on Cryptococcus neoformans were 3.7%, 3.98% and -10.45%, respectively.

As to `COc1ccc(-c2oc3c(CC=C(C)C)c(O[C@@H]4O[C@H](CO)[C@@H](O)[C@H](O)[C@H]4O)cc(O)c3c(=O)c2O[C@@H]2O[C@@H](C)[C@H](O)[C@@H](O)[C@H]2O)cc1` [ICARIIN], the Inhibition in the experiment on Klebsiella pneumoniae came to 1.41%; in the experiment on Candida albicans, 4.36%; with Cryptococcus neoformans it was 0.11%.

Regarding `CN1CCCC(n2nc(Cc3ccc(Cl)cc3)c3ccccc3c2=O)CC1.Cl` (configuration not stated) [AZELASTINE HYDROCHLORIDE], the Inhibition in the experiment with Klebsiella pneumoniae is -1%; in the experiment with Candida albicans, 4.45%; in the experiment with Cryptococcus neoformans, 4.19%.

As to `Nc1nnc(-c2cccc(Cl)c2Cl)c(N)n1` [LAMOTRIGINE], the Inhibition in the experiment with Klebsiella pneumoniae was 6.26%; in the experiment with Candida albicans, 3.32%; with Cryptococcus neoformans it was -2.92%.

Turning to `Cc1cc2c(s1)Nc1ccccc1N=C2N1CCN(C)CC1` [OLANZAPINE], the values for the Inhibition in the experiment with Klebsiella pneumoniae, with Candida albicans and in the experiment on Cryptococcus neoformans were 5.81%, -0.3% and -5.37%, respectively.

`Cl.O=C(O)/C=C/c1ccc(Cn2ccnc2)cc1`: the Inhibition with Klebsiella pneumoniae is 3.67%; in the experiment with Candida albicans it was 3.2%; with Cryptococcus neoformans it was -5.32%.

As to `CC(=O)O.NCc1ccc(S(N)(=O)=O)cc1` [MAFENIDE ACETATE], the Inhibition with Klebsiella pneumoniae was 13.84%; in the experiment with Candida albicans, 0.67%; in the experiment with Cryptococcus neoformans, -7.57%.

With `O=C(O[C@H]1[C@H](Oc2ccccc2COC(=O)C2(O)C=CCCC2=O)O[C@H](CO)[C@@H](O)[C@@H]1O)c1ccccc1` (some centres not stated) [TREMULACIN], the values for the Inhibition in the experiment with Klebsiella pneumoniae, in the experiment on Candida albicans and with Cryptococcus neoformans were 9.15%, 3.13% and -9.11%, respectively.

Regarding `CCC(=O)O[C@]1(C(=O)CCl)[C@@H](C)C[C@H]2[C@@H]3CCC4=CC(=O)C=C[C@]4(C)[C@@]3(F)[C@@H](O)C[C@@]21C` [CLOBETASOL PROPIONATE], the Inhibition is -2.85% in the experiment on Klebsiella pneumoniae, 0.73% with Candida albicans and 4.34% in the experiment with Cryptococcus neoformans.

In the case of `Oc1ncc(F)cn1`, the results for the Inhibition in the experiment on Klebsiella pneumoniae, in the experiment with Candida albicans and with Cryptococcus neoformans were 12.75%, 0.46% and -8.59%, respectively.

`COc1ccc(CC2c3cc(OC)c(OC)cc3CC[N+]2(C)CCC(=O)OCCCCCOC(=O)CC[N+]2(C)CCc3cc(OC)c(OC)cc3C2Cc2ccc(OC)c(OC)c2)cc1OC.O=S(=O)(O)c1ccccc1` (configuration not stated): the results for the Inhibition in the experiment on Klebsiella pneumoniae, in the experiment with Candida albicans and in the experiment on Cryptococcus neoformans were 4.87%, 3.58% and -0.33%, respectively.

As to `CCC1(c2ccccc2)C(=O)NCNC1=O` [PRIMIDONE], the Inhibition came out at 7.75% in the experiment with Klebsiella pneumoniae, 2.22% in the experiment with Candida albicans and 0.81% in the experiment on Cryptococcus neoformans.

As for `Cc1cn([C@H]2C=C[C@@H](CO)O2)c(=O)[nH]c1=O` [STAVUDINE], the figures for the Inhibition in the experiment with Klebsiella pneumoniae, in the experiment with Candida albicans and in the experiment with Cryptococcus neoformans were 14.08%, 2.99% and 0.51%, respectively.

With `O=C(C1CCCCC1)N1CC(=O)N2CCc3ccccc3C2C1` (configuration not stated) [PRAZIQUANTEL], the Inhibition in the experiment on Klebsiella pneumoniae was 12.45%; in the experiment on Candida albicans it was 5.72%; in the experiment on Cryptococcus neoformans it was -0.79%.

For `CN(C)CCCN1c2ccccc2CCc2ccccc21.Cl` [IMIPRAMINE HYDROCHLORIDE], the Inhibition is 11.14% in the experiment on Klebsiella pneumoniae, 0.7% with Candida albicans and 0.01% in the experiment with Cryptococcus neoformans.

For the compound `Cl.Cn1c(NCCN(CCO)CCCc2ccc([N+](=O)[O-])cc2)cc(=O)n(C)c1=O`, the values for the Inhibition in the experiment on Klebsiella pneumoniae, in the experiment on Candida albicans and in the experiment on Cryptococcus neoformans were 3.03%, 4.73% and -1.07%, respectively.

Consider `C[C@@H]1C[C@H]2[C@@H]3C[C@H](F)C4=CC(=O)C(Cl)=C[C@]4(C)[C@@]3(F)[C@@H](O)C[C@]2(C)[C@@]1(O)C(=O)CO` [HALOMETASONE], for which the Inhibition in the experiment with Klebsiella pneumoniae was 3.82%; in the experiment with Candida albicans, -0.05%; with Cryptococcus neoformans it was -4.6%.

For the compound `COC(=O)C1=C(C)NC(C)=C(C(=O)OC(C)C)C1c1cccc2nonc12` (configuration not stated) [ISRADIPINE], the values for the Inhibition with Klebsiella pneumoniae, in the experiment on Candida albicans and with Cryptococcus neoformans were 7.21%, 4.43% and -5.25%, respectively.

On to `CCCSc1ccc2[nH]c(NC(=O)OC)nc2c1` [ALBENDAZOLE], for which the Inhibition in the experiment on Klebsiella pneumoniae is 3.18%; in the experiment with Candida albicans, 2.62%; with Cryptococcus neoformans it was 42.52%.

With `CC(C)NCC(O)COc1ccc(CC(N)=O)cc1` (configuration not stated) [ATENOLOL], the Inhibition in the experiment on Klebsiella pneumoniae worked out at 8.57%; in the experiment on Candida albicans, 3.26%; in the experiment with Cryptococcus neoformans, 1.62%.

For `C[C@]12CCC(=O)C=C1CC[C@@H]1[C@@H]2[C@@H](O)C[C@@]2(C)[C@H]1CC[C@]2(O)C(=O)CO` [HYDROCORTISONE], the Inhibition in the experiment with Klebsiella pneumoniae was 5.06%; with Candida albicans it was 1.65%; in the experiment on Cryptococcus neoformans, -3.64%.

Regarding `O=C1c2c(O)cc(O)cc2O[C@H](c2ccc(O)c(O)c2)[C@@H]1O`, the values for the Inhibition with Klebsiella pneumoniae, in the experiment on Candida albicans and in the experiment on Cryptococcus neoformans were 9.75%, 3.45% and -8.67%, respectively.

Regarding `Cc1nccn1CC1CCc2c(c3ccccc3n2C)C1=O` (configuration not stated) [ONDANSETRON], the Inhibition in the experiment with Klebsiella pneumoniae is 11.11%; in the experiment with Candida albicans, 4.72%; in the experiment on Cryptococcus neoformans, -0.32%.

In the case of `NS(=O)(=O)c1cc2c(cc1C(F)(F)F)NCNS2(=O)=O` [HYDROFLUMETHIAZIDE], the Inhibition in the experiment on Klebsiella pneumoniae is 13.59%; with Candida albicans, -0.33%; in the experiment on Cryptococcus neoformans, -2.31%.

Take `CC(N)C12CC3CC(CC(C3)C1)C2.Cl` (configuration not stated) [RIMANTADINE HYDROCHLORIDE]: the Inhibition with Klebsiella pneumoniae is 8.19%; with Candida albicans it was 2.89%; in the experiment on Cryptococcus neoformans it was -3.72%.

Turning to `Nc1ncnc2c1ncn2[C@@H]1O[C@H](CO)C[C@@H]1O.O`, the Inhibition in the experiment with Klebsiella pneumoniae is 6%; with Candida albicans it was 5.13%; in the experiment on Cryptococcus neoformans, -7.2%.

For `CN(C/C=C/C#CC(C)(C)C)Cc1cccc2ccccc12.Cl` [TERBINAFINE HYDROCHLORIDE], the Inhibition worked out at 11.69% in the experiment with Klebsiella pneumoniae, 32.9% in the experiment with Candida albicans and 35.41% with Cryptococcus neoformans.

With `CS(=O)(=O)O.Oc1ccc(C2CNCCc3c2cc(O)c(O)c3Cl)cc1` (configuration not stated) [FENOLDOPAM MESYLATE], the results for the Inhibition in the experiment with Klebsiella pneumoniae, in the experiment on Candida albicans and with Cryptococcus neoformans were 10.68%, 1.85% and -12.04%, respectively.

As for `CN(CCOc1ccc(NS(C)(=O)=O)cc1)CCc1ccc(NS(C)(=O)=O)cc1` [DOFETILIDE], the Inhibition in the experiment with Klebsiella pneumoniae is 7.49%; in the experiment on Candida albicans, 2.12%; with Cryptococcus neoformans, -1.31%.

Take `O=S(=O)([O-])CCS.[Na+]` [MESNA]: the Inhibition in the experiment with Klebsiella pneumoniae was found to be 6.51%; in the experiment with Candida albicans it was 4.45%; in the experiment with Cryptococcus neoformans, 1.48%.

With `C[n+]1ccccc1/C=N/O.[Cl-]` [PRALIDOXIME CHLORIDE], the Inhibition was 15.84% in the experiment with Klebsiella pneumoniae, 0.76% with Candida albicans and -2.73% with Cryptococcus neoformans.

Take `CC(C)[N+]1(C)C2CCC1CC(OC(=O)C(CO)c1ccccc1)C2.[Br-]` (configuration not stated): the Inhibition in the experiment with Klebsiella pneumoniae was -0.09%; with Candida albicans it was 0.17%; in the experiment on Cryptococcus neoformans it was -6.11%.

Turning to `O.OC[C@H]1O[C@@H](n2cnc3c(NC4CCCC4)nc(Cl)nc32)[C@@H](O)C1O` (some centres not stated), the Inhibition in the experiment on Klebsiella pneumoniae is 3.81%; in the experiment on Candida albicans, 1.81%; in the experiment on Cryptococcus neoformans, -4.95%.

`CN1CCC(=C2c3ccccc3CC(=O)c3sccc32)CC1.O=C(O)/C=C/C(=O)O` [KETOTIFEN FUMARATE]: the figures for the Inhibition in the experiment with Klebsiella pneumoniae, in the experiment on Candida albicans and in the experiment with Cryptococcus neoformans were 1.04%, 3.18% and -3.16%, respectively.

As to `CCCOc1ccc(C(=O)OCCN(CC)CC)cc1N.Cl` [PROPARACAINE HYDROCHLORIDE], the Inhibition with Klebsiella pneumoniae amounted to 1.6%; in the experiment on Candida albicans, 0.55%; in the experiment on Cryptococcus neoformans it was 2.64%.

For the compound `CC(CCc1ccccc1)NCC(O)c1ccc(O)c(C(N)=O)c1.Cl` (configuration not stated) [LABETALOL HYDROCHLORIDE], the Inhibition in the experiment on Klebsiella pneumoniae was 19.39%; with Candida albicans, 4.68%; with Cryptococcus neoformans, -9.04%.

For the compound `CC[N+](C)(CC)CCOC(=O)C(O)(c1ccccc1)C1CCCCC1.[Br-]` (configuration not stated) [OXYPHENONIUM BROMIDE], the Inhibition with Klebsiella pneumoniae was 20%; in the experiment with Candida albicans it was 2.42%; in the experiment on Cryptococcus neoformans, -6.44%.

As to `CC(=O)O[C@]1(C(C)=O)CC[C@H]2[C@@H]3C[C@H](C)C4=CC(=O)CC[C@]4(C)[C@H]3CC[C@@]21C` [MEDROXYPROGESTERONE ACETATE], the values for the Inhibition in the experiment on Klebsiella pneumoniae, in the experiment on Candida albicans and in the experiment with Cryptococcus neoformans were 17.28%, 4.88% and -5.46%, respectively.
